Source: PubChem BioAssay (several laboratories)
Rows were chosen to be rich in hits. Some 1.9% of all compounds tested hit in one or more screens of this group.
Furin inhibitor = human furin inhibitors, primary screen, biochemical, fluorescence intensity | hit rate 0.061% among 220,000 | AID 463115, 2010 | purified furin, fluorogenic substrate cleavage | inhibition, % at 20 µM or 30 µM; in the data active = inhibition above about 25%
Target sequence (P09958 108-714 limits assumed): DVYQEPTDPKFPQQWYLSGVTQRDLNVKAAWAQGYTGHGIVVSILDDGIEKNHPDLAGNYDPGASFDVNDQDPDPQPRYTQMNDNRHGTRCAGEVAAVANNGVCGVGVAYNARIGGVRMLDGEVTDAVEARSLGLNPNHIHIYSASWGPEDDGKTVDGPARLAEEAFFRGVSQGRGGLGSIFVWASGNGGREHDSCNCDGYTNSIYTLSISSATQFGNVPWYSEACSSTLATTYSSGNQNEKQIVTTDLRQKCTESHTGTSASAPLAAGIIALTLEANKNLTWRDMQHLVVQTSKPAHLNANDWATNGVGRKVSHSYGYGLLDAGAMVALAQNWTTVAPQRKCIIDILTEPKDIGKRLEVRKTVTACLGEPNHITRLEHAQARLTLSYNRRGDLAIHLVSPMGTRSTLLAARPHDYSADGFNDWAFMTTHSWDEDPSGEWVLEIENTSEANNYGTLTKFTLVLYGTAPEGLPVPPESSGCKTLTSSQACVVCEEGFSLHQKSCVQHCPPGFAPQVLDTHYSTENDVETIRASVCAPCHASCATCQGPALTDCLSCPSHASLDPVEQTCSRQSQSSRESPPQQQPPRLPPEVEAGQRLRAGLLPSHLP
EP2 modulator = EP2 receptor modulators, cAMP readout, primary screen, cell-based, HTRF cAMP, PGE2 stimulation; AID 940, 2007; Prostaglandin E2 receptor EP2 subtype (Homo sapiens), P43116; induction, % at 25 µM; hit rate 0.83% among 260,000; EP2-expressing cells, cAMP HTRF FRET, PGE2 co-stimulation;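 active = compounds whose cAMP rise, as percent of the full-agonist control response, exceeds 60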;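 also: rat C6 glioma line stably carrying human EP2 under a CMV promoter; the protocol text gives 20 µM as final concentration; 100% = response of wells given 1 µM PGE2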
Efa HMGR inh = inhibitors of E. faecalis class II HMGR, primary screen, biochemical, Enterococcus faecalis; hit rate 0.41% among 190,000; HMG-CoA reductase (Enterococcus faecalis, mvaE); inhibition, % at 10 µM; purified E. faecalis HMGR, NADPH absorbance 340 nm kinetic;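 active = inhibition above a set limit, the median over all tested compounds plus 3 SD, cut at about 9.5% in these data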;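 also: enzyme runs in reverse so mevalonate oxidation gives rising NADPH absorbance; 0% = complete reaction with DMSO and 100% = background rate lacking mevalonate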
PGE2 EP2 inh = human EP2 receptor antagonists, primary screen, TR-FRET cAMP, C6 glioma cells | Prostaglandin E2 receptor EP2 subtype (Homo sapiens), P43116 | C6 glioma cells expressing human EP2; cells stimulated with saturating PGE2 | inhibition, % at 25 µM | hit rate 0.52% among 260,000 | AID 1422, 2008;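 active = percent inhibition above 40 after rounding to a whole number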;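 also: rat C6 glioma host cells with rolipram phosphodiesterase inhibitor present; the protocol text gives 20 µM as final concentration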
m-calpain inh = inhibitors of pig calpain II, primary screen, biochemical, fluorogenic peptide substrate, 1536-well; inhibition, % at 16 µM; hit rate 0.37% among 220,000; AID 1236, 2008; purified calpain II, 30 min;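 active = inhibition above about 50%, limit read from the data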
* = called active by the depositor; . = not tested or not shown; ! = not confirmed by another sample.

SMILES	Furin inhibitor	EP2 modulator	Efa HMGR inh	PGE2 EP2 inh	m-calpain inh
CCCCNC(=O)C1CCN(Cc2ccc(OCc3ccccc3)cc2)CC1	-17	-5	2	11	-8
CC(C)C(=O)Nc1ccc(NC(=O)c2ccco2)nc1	.	-24	.	13	.
CC(C)=CC1C(CO)C1(C)C (stereo not drawn)	.	30	.	12	.
CCN(CC)c1ccc2cc(I)c(=O)oc2c1	.	-28	.	13	.
S=c1[nH]nc(COc2ccccc2)n1C1CCCCC1	-21	22	-12	12	34
COc1cc2c(cc1CN1CCC(O)(c3ccccc3F)CC1)OCO2	.	-52	.	7	.
CCOC(=O)c1cc(C)sc1/N=C/C1=C(O)CCCC1=O	36*	10	-1	2	3
COc1cc(/C=N/NC(=O)c2ccc(-c3ccccc3)cc2)cc(OC)c1OC	-24	-8	13*	12	-35
COc1ccc(C(=O)N/N=C2\C(=O)c3c(C)cc(C)cc3CC2(C)C)cc1	.	-12	.	53*	.
O=C(c1ccc(COc2ccc(Cl)cc2)cc1)N1CCCCC1	-25	-11	2	7	58*
COCCn1nnnc1CN1CCCC(c2[nH]ncc2-c2ccncc2)C1 (stereo not drawn)	.	-16	.	.	.
CCN(CC)c1ccc(CN2CCc3nc(C)[nH]c(=O)c3C2)c(OC)c1	.	-14	.	.	.
CCC(CN1CCOCC1)NC(=O)Cc1c(C)[nH]c2c(C)cccc12 (stereo not drawn)	.	0	.	8	.
COc1ccc(-c2nc(-c3cccc([N+](=O)[O-])c3O)cc(=O)o2)cc1OC	-6	1	-4	6	25
Cc1cccc(C(=O)N2CCC(=O)N(C(COCc3ccccc3)Cc3ccccc3)CC2)c1 (stereo not drawn)	-18	23	15*	12	6
CCN1CCc2c(sc(NC(=S)NC(=O)/C=C/c3ccccc3)c2C(N)=O)C1	.	-177	.	84*	.
CC1(C)Cc2cccc(C(=O)Nc3ccc(F)cc3F)c2O1	-13	82*	.	4	36
Cc1cc(C)c2cc(CN(Cc3cccs3)C(c3nnnn3C(C)(C)C)C(C)C)c(=O)[nH]c2c1 (stereo not drawn)	.	61*	.	14	.
Cc1ccc2nc(/C(C#N)=C\c3ccc([N+](=O)[O-])o3)[nH]c2c1	-16	-40	-9	64*	-50
c1ccc(CNc2nc(-c3cccs3)nc3ccccc23)cc1	-10	7	-2	13	12
Cc1nc2cc(NC(=O)/C=C/c3ccc(N(C)C)cc3)ccc2s1	.	-117	.	82*	.
Clc1cccc(Cl)c1CSc1cc2c(nn1)-c1ccccc1CC2	-5	17	-4	7	25
Cn1ccnc1Sc1nc2ccccc2nc1NS(=O)(=O)c1ccccc1	-5	50	-3	52*	-9
O=c1sc2ccccc2n1CCc1ccccc1	.	13	.	6	.
O=C(Cc1ccccc1)NC(NC(=S)Nc1cc(Cl)ccc1Cl)C(Cl)(Cl)Cl (stereo not drawn)	-23	-12	-4	6	51*
SMILES	Furin inhibitor	EP2 modulator	Efa HMGR inh	PGE2 EP2 inh	m-calpain inh
COc1ccc(CNc2ncnc3c2[nH]c2ccccc23)cc1	-5	-36	.	60*	-17
COc1ccc(CNc2ncnc3c2[nH]c2cc(OC)c(OC)cc23)cc1	-1	-36	.	54*	-17
CN1CCCCC1CCN1c2ccccc2Sc2ccc(S(C)=O)cc21 (stereo not drawn)	.	.	6	18	-50
Cc1cc(C)c(S(C)(=O)=O)c(Oc2ccc(F)cc2)n1	-26	24	10*	.	13
O=C(O)CSc1ncnc2sc3c(c12)CCC3	-6	16	1	8	.
FC(F)(F)c1cccc(NCc2n[nH]c(=S)n2C2CCCCC2)c1	-20	34	-2	5	56*
COC(=O)C(Cc1c[nH]c2ccccc12)NC(=O)c1cc(-c2ccccc2)oc1C (stereo not drawn)	.	-42	.	7	.
CCCSc1nc2sc3c(c2c(=O)n1CC)CC(C)(C)OC3	-13	52	.	10	1
Cc1occc1-c1nnc(SCC(=O)N2CCN(c3ccccc3F)CC2)n1C	-11	75*!	7	7	9
O=C(NNc1nc(N2CCOCC2)nc(N2CCCOC2)n1)c1ccc(F)cc1	.	-6	.	7	.
COc1ccc(C)cc1N(CC(=O)NC1CCCC1)C(=O)Cn1nnc(-c2ccc(F)cc2)n1	.	17	.	15	.
N#Cc1c(NC(=O)CCN2C(=O)c3ccccc3C2=O)oc(-c2ccccc2)c1-c1ccccc1	-7	29	-2	12	-118
COCCNC(=S)N(Cc1cc2ccc(C)cc2[nH]c1=O)C1CCCC1	.	-24	.	5	.
COc1ccc(CCNC2=CC(=O)N(c3ccc(F)cc3)C2=O)cc1	-31	1	14*	9	-297
CCn1nnc(NC(=O)c2ccc(Cl)c(Cl)c2)n1	.	-54	.	26	.
COc1ccc(Oc2nc(C)cc(C)c2S(C)(=O)=O)cc1	-18	15	0	.	5
Cc1ccc(O)c(CN(CCCn2ccnc2)Cc2ccccc2F)c1	.	13	.	10	.
Cc1ccc(NC(=O)CSc2nc(C3CC3)nc3sc(C)c(C)c23)c(C)c1	.	20	.	7	.
CN1CCN(CN2C(=O)[C@H]3[C@H]4C=C[C@@H]([C@@H]3C2=O)[C@H]2[C@@H]3C(=O)N(CN5CCN(C)CC5)C(=O)[C@@H]3[C@@H]42)CC1	.	8	.	53*	.
O=C(O)c1ccc(-c2nc3scc(-c4ccccc4)c3c(=O)[nH]2)cc1	-12	-7	.	41*	-51
CC(C)=CCc1c2c(c3occ(-c4ccc(O)c(O)c4)c(=O)c3c1O)C=CC(C)(C)O2	.	37	.	41*!	.
N#Cc1c(NC(=O)CCn2cnc3ccccc3c2=O)oc(-c2ccccc2)c1-c1ccccc1	28*	13	-1	12	-442
CC1CCc2c(sc3nc(C4CC4)nc(SCC(=O)N4CCCC4)c23)C1 (stereo not drawn)	.	-29	.	10	.
O=C(CCSc1ccccc1)NC1CCCCCC1	-20	-29	0	11	-15
COc1ccc(-c2cc(C(F)(F)F)nc(SCC(=O)NCc3cccnc3)n2)cc1OC	.	-32	.	7	.
COc1ccc(C2C3=C(Nc4ncnn42)c2ccccc2OC3c2ccc(F)cc2)cc1OC (stereo not drawn)	.	3	.	10	.
C#CCOc1ccc(-c2nc3cnccn3c2NCc2cccs2)cc1OC	.	-89	.	11	.
CCn1cnc2c(oc3ccccc32)c1=O	-12	-19	11*	5	7
